Several values for one entry are separate records, joined by “and”; a condition that tells them apart may be missing. Equal entries are not always repeated. More than one record can exist for a structure, and the calls need not agree. Activity calls are given as the source filed them. How the source made its calls: active means hit-call score of the fitted dose curve at least 0.9, where 1 is the maximum; inactive means score below 0.9.
Columns and labels:
[1] = ATG_GRE_CIS: Attagene CIS-FACTORIAL HepG2 Assay for human Glucocorticoid Response Elements (GRE) (AID 2282947); conditions: HepG2 GRE cis-reporter, Attagene multiplex mRNA; AC50: actives raise or lower the signal unless noted; outcome: actives raise or lower the signal unless noted
In short: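 Transient MRTU transfection of human HepG2 liver cells; cis-regulated reporters report endogenous factors. 24 h dosing → RNA isolation → RT-PCR → 6-FAM primer extension → HpaI cut → CE fragment analysis. Bidirectional fit, DMSO negative control.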

[2] = ATG_ISRE_CIS: Attagene CIS-FACTORIAL HepG2 Assay for human Interferon Regulatory Factor 1 (IRF1) binding to an Interferon-Stimulated Response Element (ISRE) (AID 2282948); conditions: HepG2 ISRE cis-reporter (Attagene), mRNA transcription readout; actives raise or lower the signal
In short: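 Cell-based cis-reporter assay; HepG2; 24 h exposure; reporter mRNA by RT-PCR plus capillary electrophoresis fluorescence; activity in either direction scored relative to DMSO.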

[3] = ATG_M_32_CIS: Attagene CIS-FACTORIAL HepG2 Assay for M32 Transcription Factor (Internal Marker) (AID 2282949); conditions: HepG2 Attagene cis-factorial M32 reporter, mRNA; actives raise or lower the signal;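 further: background control marker of the multiplexed CIS panel rather than a real target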
In short: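 HepG2 cells transiently transfected with multiplexed cis-regulated reporter units, dosed 24 h. Reporter mRNA quantified by RT-PCR, 6-FAM labelling, HpaI digestion and capillary electrophoresis; bidirectional fit vs DMSO.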

[4] = ATG_M_06_CIS: Attagene CIS-FACTORIAL HepG2 Assay for M06 Transcription Factor (Internal Marker) (AID 2282950); conditions: HepG2 Attagene CIS-FACTORIAL M06 internal marker reporter; actives raise or lower the signal
In short: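 Steps: transfect HepG2 with multiplexed cis-element reporter constructs; dose chemical 24 h; extract RNA with DNase treatment; reverse-transcribe, PCR-amplify, 6-FAM label, HpaI digest; separate fragments by capillary electrophoresis. Activity fitted both directions versus DMSO.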

[5] = target: Hypoxia-inducible factor 1-alpha (Homo sapiens) (UniProt Q16665); assay: ATG_HIF1a_CIS: Attagene CIS-FACTORIAL HepG2 Assay for human Hypoxia Inducible Factor 1 (HIF1A) (AID 2282951); conditions: HepG2 Attagene cis-factorial HIF1a reporter transcription; actives raise or lower the signal
In short: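 RT-PCR/capillary electrophoresis fluorescence readout of reporter transcripts from endogenous-TF-driven cis elements in transfected HepG2 cells, 24 h exposure; activity fitted in both directions against DMSO controls.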

[6] = target: Hepatocyte nuclear factor 6 (Homo sapiens) (UniProt Q9UBC0); assay: ATG_HNF6_CIS: Attagene CIS-FACTORIAL HepG2 Assay for human Hepatocyte Nuclear Factor 6 (HNF6) (AID 2282952); conditions: HepG2 Attagene cis-factorial HNF6 reporter transcription; actives raise or lower the signal
In short: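 Reporter mRNA induction or loss in HepG2 after 24 h exposure; transient cis-MRTU transfection; fragments quantified by capillary electrophoresis; bidirectional analysis, DMSO as negative control.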

[7] = target: Heat shock factor protein 1 (Homo sapiens) (UniProt Q00613); assay: ATG_HSE_CIS: Attagene CIS-FACTORIAL HepG2 Assay for human Heat Shock Transcription Factor 1 (HSE) (AID 2282953); conditions: HepG2 HSE cis-reporter, Attagene RNA transcription; actives raise or lower the signal
In short: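 Cells were transfected with cis-element-driven reporter constructs, dosed for 24 h, then total RNA was reverse-transcribed and reporter cDNA amplified, FAM-labelled and digested with HpaI. Fragments were resolved by capillary electrophoresis; gain or loss was fitted against DMSO.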

[8] = ATG_MRE_CIS: Attagene CIS-FACTORIAL HepG2 Assay for human Metal Responsive Element (MRE) (AID 2282954); conditions: HepG2 MRE cis-reporter transcription, Attagene multiplex; actives raise or lower the signal
In short: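 Transient MRTU transfection of HepG2 (FuGene 6); 24 h dosing; total RNA → oligo(dT) RT, PCR, 6-FAM primer extension, HpaI cut, CE. Bidirectional fit vs DMSO.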

[9] = ATG_PBREM_CIS: Attagene CIS-FACTORIAL HepG2 Assay for human Phenobarbital-responsive Enhancer Module (PBREM) (AID 2282955); conditions: HepG2 PBREM cis-reporter, Attagene multiplexed transcription; actives raise or lower the signal
In short: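 Reporter mRNA read by RT-PCR, 6-FAM primer extension, HpaI digestion and capillary electrophoresis. Transfected HepG2 cells, 24 h compound exposure. Gain or loss of signal fitted bidirectionally relative to DMSO baseline.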

[10] = target: Paired box protein Pax-6 (Homo sapiens) (UniProt P26367); assay: ATG_Pax6_CIS: Attagene CIS-FACTORIAL HepG2 Assay for human Paired Box 6 (PAX6) (AID 2282956); conditions: HepG2 CIS-FACTORIAL PAX6 reporter transcription, RNA readout; actives raise or lower the signal
In short: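 Multiplexed cis-reporter HepG2 system; 24 h treatment; reporter mRNA read by RT-PCR/CE fluorescence; bidirectional fit vs DMSO.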

Sequence of Paired box protein Pax-6 (Homo sapiens) (P26367 whole entry, looked up): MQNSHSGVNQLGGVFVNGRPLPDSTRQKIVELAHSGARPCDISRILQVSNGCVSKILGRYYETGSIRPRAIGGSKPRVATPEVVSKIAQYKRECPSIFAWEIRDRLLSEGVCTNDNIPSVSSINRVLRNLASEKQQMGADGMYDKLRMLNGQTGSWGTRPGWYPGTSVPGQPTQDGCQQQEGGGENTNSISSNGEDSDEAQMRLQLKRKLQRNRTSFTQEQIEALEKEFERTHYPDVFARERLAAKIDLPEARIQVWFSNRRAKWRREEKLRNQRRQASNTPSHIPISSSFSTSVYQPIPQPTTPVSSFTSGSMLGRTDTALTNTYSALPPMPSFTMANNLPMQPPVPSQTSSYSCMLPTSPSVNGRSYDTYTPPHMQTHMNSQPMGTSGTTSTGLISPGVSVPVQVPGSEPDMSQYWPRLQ
Sequence of Heat shock factor protein 1 (Homo sapiens) (Q00613 whole entry, looked up, the tested form may be a part): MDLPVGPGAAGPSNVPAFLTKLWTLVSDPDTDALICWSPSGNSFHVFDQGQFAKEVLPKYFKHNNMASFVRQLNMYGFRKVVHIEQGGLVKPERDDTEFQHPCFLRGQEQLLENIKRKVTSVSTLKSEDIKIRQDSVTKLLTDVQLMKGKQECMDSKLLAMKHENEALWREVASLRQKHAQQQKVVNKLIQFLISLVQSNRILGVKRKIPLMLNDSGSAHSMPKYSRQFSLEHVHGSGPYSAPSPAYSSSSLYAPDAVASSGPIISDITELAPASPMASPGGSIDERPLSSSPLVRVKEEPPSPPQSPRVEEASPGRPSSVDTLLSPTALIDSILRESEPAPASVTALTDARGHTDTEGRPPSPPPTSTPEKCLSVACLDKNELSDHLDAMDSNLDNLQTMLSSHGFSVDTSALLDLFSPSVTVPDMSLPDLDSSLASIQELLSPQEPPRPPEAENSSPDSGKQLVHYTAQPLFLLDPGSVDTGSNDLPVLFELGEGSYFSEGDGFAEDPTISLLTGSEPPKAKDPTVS
Sequence of Hepatocyte nuclear factor 6 (Homo sapiens) (Q9UBC0 whole entry, looked up, the tested form may be a part): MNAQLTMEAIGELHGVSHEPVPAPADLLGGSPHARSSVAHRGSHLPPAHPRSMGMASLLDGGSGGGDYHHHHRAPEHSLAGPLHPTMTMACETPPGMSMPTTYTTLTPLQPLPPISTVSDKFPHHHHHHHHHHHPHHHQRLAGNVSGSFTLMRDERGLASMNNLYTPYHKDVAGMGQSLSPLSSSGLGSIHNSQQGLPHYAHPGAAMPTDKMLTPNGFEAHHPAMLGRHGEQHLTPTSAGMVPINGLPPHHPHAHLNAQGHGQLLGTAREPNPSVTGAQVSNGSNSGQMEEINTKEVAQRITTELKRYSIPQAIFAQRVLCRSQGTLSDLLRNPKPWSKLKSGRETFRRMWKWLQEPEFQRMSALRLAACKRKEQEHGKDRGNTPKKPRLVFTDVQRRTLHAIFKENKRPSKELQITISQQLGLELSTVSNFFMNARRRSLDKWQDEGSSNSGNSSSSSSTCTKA
Sequence of Hypoxia-inducible factor 1-alpha (Homo sapiens) (Q16665 whole entry, looked up): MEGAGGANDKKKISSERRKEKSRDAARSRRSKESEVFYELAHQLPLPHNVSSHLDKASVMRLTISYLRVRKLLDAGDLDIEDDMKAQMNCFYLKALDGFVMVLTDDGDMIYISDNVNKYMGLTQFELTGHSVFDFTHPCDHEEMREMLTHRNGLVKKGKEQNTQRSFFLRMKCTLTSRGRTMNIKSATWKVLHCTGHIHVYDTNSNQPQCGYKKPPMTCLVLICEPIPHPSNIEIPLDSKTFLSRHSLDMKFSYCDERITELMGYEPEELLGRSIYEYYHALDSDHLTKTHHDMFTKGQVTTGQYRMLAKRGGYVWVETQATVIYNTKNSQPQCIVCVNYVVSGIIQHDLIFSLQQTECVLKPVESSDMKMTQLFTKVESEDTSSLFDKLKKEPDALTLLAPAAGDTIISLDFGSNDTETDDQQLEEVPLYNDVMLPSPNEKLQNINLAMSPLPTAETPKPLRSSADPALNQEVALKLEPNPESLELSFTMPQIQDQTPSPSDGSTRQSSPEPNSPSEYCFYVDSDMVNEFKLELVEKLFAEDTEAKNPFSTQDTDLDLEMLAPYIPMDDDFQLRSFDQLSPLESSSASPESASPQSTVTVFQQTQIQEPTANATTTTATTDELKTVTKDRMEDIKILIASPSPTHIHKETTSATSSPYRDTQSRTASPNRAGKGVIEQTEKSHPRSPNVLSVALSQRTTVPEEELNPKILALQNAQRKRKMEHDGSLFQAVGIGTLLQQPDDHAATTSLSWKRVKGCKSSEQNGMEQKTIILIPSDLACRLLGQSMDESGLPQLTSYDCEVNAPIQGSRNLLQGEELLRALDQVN

Compound	outcome [1]	outcome [2]	outcome [3]	outcome [4]	AC50 [5]	outcome [6]	AC50 [7]	outcome [7]	AC50 [8]	outcome [8]	AC50 [9]	outcome [9]	outcome [10]	outcome [5]	AC50 [2]	AC50 [3]	AC50 [6]	AC50 [10]	AC50 [1]
O=C(CC(=O)C(F)(F)C(F)(F)C(F)(F)F)c1cccs1	inactive [setting not given]	inactive	inactive	inactive	12.8 µM (active) and 16.5 µM (active)	inactive	86.8 µM (active)	inactive	50 µM (active)	inactive	69.7 µM (active)	inactive	inactive						
CCCCC(CC)C(=O)OCCOCCOCCOCCOC(=O)C(CC)CCCC (stereo unspecified)	inactive	inactive	inactive	inactive		inactive		inactive		inactive	27.6 µM (active)		inactive	inactive					
CC(O)COc1ccccc1 (stereo unspecified)	inactive	inactive	inactive	inactive		inactive		inactive		inactive		inactive	inactive	inactive					
CCCCCCCCCCCC[N+](C)(C)CCCCCCCCCCCC	inactive		inactive	inactive		inactive		inactive	4.84 µM (active)		25.3 µM (active)		inactive	inactive	100 µM (active)				
CCCCCCCCC(C)=O	inactive	inactive	inactive	inactive		inactive		inactive		inactive		inactive	inactive	inactive					
C=CC(C)(CCC=C(C)C)OC(C)=O (stereo unspecified)	inactive	inactive	inactive	inactive		inactive		inactive		inactive		inactive	inactive	inactive					
CCCCCCCCCCCC[N+](C)(C)Cc1ccccc1	inactive	inactive	inactive	inactive		inactive	18.7 µM (active)	inactive		inactive		inactive	inactive	inactive		20.3 µM (active)	17.6 µM (active)		
FC(OC(F)(F)C(F)(F)C(F)(F)F)C(F)(F)F (stereo unspecified)	inactive	inactive	inactive	inactive		inactive		inactive		inactive		inactive	inactive	inactive					
CC1CCC(CO)CC1 (stereo unspecified)	inactive	inactive	inactive	inactive		inactive		inactive		inactive		inactive	inactive	inactive					
C=CC(=O)OCCC(F)(F)C(F)(F)C(F)(F)C(F)(F)C(F)(F)C(F)(F)F	inactive	inactive	inactive	inactive		inactive		inactive		inactive		inactive	inactive	inactive					
c1ccc2c(c1)CCC2	inactive	inactive	inactive	inactive	36.5 µM (active)	inactive		inactive		inactive		inactive	inactive						
CC1CNCC(C)O1 (stereo unspecified)	inactive	inactive	inactive	inactive		inactive		inactive		inactive		inactive	inactive	inactive					
CCCCCCCCCCCCCCC	inactive	inactive	inactive	inactive		inactive		inactive		inactive		inactive	inactive	inactive					
C=Cc1ccc(O)c(OC)c1	inactive	inactive	inactive	inactive		inactive		inactive		inactive		inactive	inactive	inactive					
O=S(=O)(O)C(F)(F)C(F)(F)C(F)(F)C(F)(F)C(F)(F)C(F)(F)C(F)(F)C(F)(F)C(F)(F)C(F)(F)F	inactive	inactive	inactive	inactive		inactive		inactive		inactive		inactive	inactive	inactive					
CCc1cccc(CC)c1N(COC)C(=O)CS(=O)(=O)O	inactive	inactive	inactive	inactive		inactive		inactive		inactive	8.56 µM (active)		inactive	inactive					
FC(F)(F)C1(F)C(F)(F)C(F)(F)C(F)(F)C(F)(C(F)(F)F)C1(F)F (stereo unspecified)	inactive	inactive	inactive	inactive		inactive		inactive		inactive		inactive	inactive	inactive					
OCCN1CN(CCO)CN(CCO)C1	inactive		inactive	inactive		inactive	178 µM (active)		165 µM (active)			inactive		inactive	159 µM (active)			173 µM (active)	
O=S(=O)(c1ccc(OCc2ccccc2)cc1)c1ccccc1O			inactive	inactive	33.4 µM (active)		44.2 µM (active)		40.9 µM (active)		24.1 µM (active)				48.7 µM (active)		61.3 µM (active)	33.4 µM (active)	42.4 µM (active)
CCCCCC(C)OC(=O)COc1ccc(Cl)c2cccnc12 (stereo unspecified)	inactive	inactive	inactive	inactive		inactive		inactive		inactive		inactive	inactive	inactive					
CCCCCCCCCCCCCCCCCC[N+](C)(C)Cc1ccccc1			inactive	inactive				inactive	7.27 µM (active)			inactive	inactive	inactive	12.8 µM (active)		10.1 µM (active)		79.2 µM (active)
OCC1CCC(CO)CC1 (stereo unspecified)	inactive	inactive	inactive	inactive		inactive		inactive		inactive		inactive	inactive	inactive					
